From PubChem
Shown are actives, neighbours in structure and some others; about 12% of the full set was active somewhere.
INS promoter inh = inhibitors of insulin promoter-driven GFP, primary screen, imaging, TRM-6 cells (human fetal islet line), eGFP reporter, cell count; reporter expression induced with tamoxifen; 130,000 compounds, 0.9% hits; inhibition, % at 2 µM;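 active = inhibition above the mean plus 3 SD, with well images judged a real hit on visual review, cut at about 60% in these data, passing the limit was not always enough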
ROMK primary = ROMK potassium channel modulators, primary screen, cell-based, thallium flux, MLSMR library | B-score at 10 µM | 130,000 compounds, 2% hits | AID 1918, 2009 | ATP-sensitive inward rectifier potassium channel 1 (Homo sapiens), P48048 | Tet-inducible ROMK, thallium flux fluorescence; actives lie on both sides;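 active = signal ratio slope over the read window, or its plate-corrected B-score, at least 3 SD from the plate mean, either direction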;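 also: B-score of the F/F0 ratio slope over 7 to 12 s after thallium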
Target sequence (P48048 whole entry, looked up): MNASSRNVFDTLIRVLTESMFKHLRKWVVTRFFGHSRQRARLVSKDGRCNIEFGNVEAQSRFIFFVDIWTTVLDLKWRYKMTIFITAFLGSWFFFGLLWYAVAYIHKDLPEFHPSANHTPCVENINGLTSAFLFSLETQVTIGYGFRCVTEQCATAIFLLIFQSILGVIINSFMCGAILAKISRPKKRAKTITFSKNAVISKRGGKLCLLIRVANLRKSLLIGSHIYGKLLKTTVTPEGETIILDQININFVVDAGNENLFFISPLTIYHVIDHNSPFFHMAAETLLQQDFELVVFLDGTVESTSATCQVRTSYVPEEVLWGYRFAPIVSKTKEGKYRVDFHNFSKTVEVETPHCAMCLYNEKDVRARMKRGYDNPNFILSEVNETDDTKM
KCC2 mod = KCC2 cotransporter modulators, thallium flux, primary screen, cell-based, HEK293 KCC2, FluoZin-2 fluorescence, MLSMR. 190,000 compounds, 2.2% hits. AID 1456, 2008. B-score of Tl+ flux slope (higher = more flux/activation; lower = inhibition) at 10 µM. KCC2 cells, thallium flux FluoZin-2 fluorescence. Solute carrier family 12 member 5 (Homo sapiens), Q9H2X9;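 active = thallium flux slope and its plate-corrected score both differing from the plate sample mean at a set confidence after two filtering rounds, in either direction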;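 also: slope of fluorescence scaled to starting intensity during 10 to 20 s after thallium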
WT yeast gro inh = growth inhibition of WT strain, primary screen, mitochondrial fusion inhibitor project, WT and mutant strains, chemical genetic; 190,000 compounds, 2.1% hits; inhibition, % at 10 µM; AID 1362, 2008; mitochondrial fusion phenotypic screen; in the data active = inhibition above about 58%; tested in S. cerevisiae
Ins promoter up = insulin promoter activators in MIN6 cells, imaging, high-content screening, mouse beta cells | MIN6 insulin promoter-GFP reporter; stronger effect = higher value | z-score at 5 µM | 190,000 compounds, 0.3% hits | AID 1625, 2009;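 active = z-score above 3 at 5 µM with at least 500 cells counted in the well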
L major viab = Leishmania major promastigote growth inhibition, primary screen | Leishmania major promastigotes, resazurin fluorescence viability | inhibition, % at 10 µM | 200,000 compounds, 9% hits | AID 1063, 2008; in the data active = inhibition above about 50%;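 also: promastigotes grown with compound for 44 hours at 28 °C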
An asterisk follows results filed as active; x = not tested or not shown.

SMILES	INS promoter inh	ROMK primary	KCC2 mod	WT yeast gro inh	Ins promoter up	L major viab
O=C1CC(N2CCOCC2)C(=O)N1c1ccccc1Cl (centres undefined)	-48.4	0.186	x	-7.1	0.05	-4.2
COc1ccccc1-c1c(C)oc2c(CN3CCN(CCO)CC3)c(O)ccc2c1=O	38.5	x	0.253	18.9	-0.34	37.8
COc1ccc(NC(=O)CS(=O)CC(=O)Nc2ccc(OC)c(OC)c2)cc1 (centres undefined)	x	x	-0.048	-8.4	0.25	-1.7
O=C(NC(Cc1c[nH]c2ccccc12)C(=O)Nc1ccc(OC(F)(F)F)cc1)c1cccs1 (centres undefined)	34.7	x	0.435	88.3*	0.01	16.4
CC1CC(C)CN(CC(=O)NC(c2ccccc2)c2ccccc2)C1 (centres undefined)	x	x	x	11.8	-1.1	6.9
COC(=O)c1ccc(C(C(=O)NC2CCCCC2)N(Cc2ccc(F)cc2)C(=O)Cc2cccs2)cc1 (centres undefined)	-44.4	-0.567	-0.841	17.1	-0.45	55.8*
Cc1ccc(CNC(=O)CSc2c3c(nc4ccc(Cl)cc24)CCCC3)o1	x	-2.53*	4.79*	-1.3	0.36	15.1
Fc1ccc(NCc2cccnc2)cc1	-13.5	0.486	-0.595	-19.4	-1.03	82.5*
COc1ccc(CSCC(=O)Nc2ccccc2SC)cc1	-366.7	1.93	-0.754	7.4	x	-6.0
CCCn1c(=N)c(C(=O)NCc2ccc3c(c2)OCO3)cc2c(=O)n3cccc(C)c3nc21	3.0	x	x	-3.2	-0.62	95.6*
CCN(CC)C(=O)CN(C#N)c1nc(Cl)nc(N(C)C)n1	x	x	-0.0588	8.0	-0.24	-4.8
CCOC(=O)C1=C(C)NC(=S)NC1c1ccc(OC(=O)c2ccco2)cc1 (centres undefined)	-3.5	x	-0.959	-3.1	0.09	22.1
CCOc1ccc(C(C(=O)NC2CCCC2)N(Cc2ccccc2)C(=O)c2nsc(Cl)c2Cl)cc1 (centres undefined)	-15.4	x	x	62.4*	0.55	26.7
Cc1ccc(N=Nc2c(N)[nH]n3c(=O)cc(-c4ccccc4)nc23)cc1	x	-0.438	-0.155	60.3*	-0.17	93.8*
CCCCCCc1cc2cc(S(=O)(=O)c3ccc(F)cc3)c(=O)oc2cc1O	x	x	0.191	8.0	0.62	-1.6
COc1ccc(S(=O)(=O)N/N=C(/C)c2cccc(NC(=O)c3ccccc3Cl)c2)cc1	x	x	0.309	0.7	-0.04	96.7*
c1cncc(-c2nc(N3CCOCC3)c3ccccc3n2)c1	45.7	-0.579	-0.511	-7.2	0.25	9.7
CC(Oc1ncnc2ccccc12)C(=O)Nc1cccc(S(=O)(=O)N2CCOCC2)c1 (centres undefined)	25.9	-0.136	0.0011	13.8	0.18	77.8*
Cc1ccc(C(=O)NC(=S)Nc2ccccc2C(F)(F)F)cc1	10.0	x	x	6.7	0.07	-4.9
Cc1ncc(CN2CCC(CO)(CCc3ccccc3)CC2)s1	x	0.337	0.0504	5.3	0.41	83.9*
COc1cccc(C2=NN(S(C)(=O)=O)C(c3cccs3)C2)c1 (centres undefined)	x	-0.0543	-0.97	6.5	-0.12	4.5
CCOC(=O)CC(=O)CSc1nc(-c2cccnc2)cc(C)c1C#N	14.3	-0.224	x	59.8*	-0.34	-3.0
O=C(NCc1ccco1)c1sc(=S)n2c1[nH]c(=O)c1ccccc12	35.7	-3.69*	x	31.9	0.39	-2.5
COc1cc2[nH]c(=O)n(Cc3ccc(C(=O)NCCCN4CCN(C)CC4)cc3)c(=O)c2cc1OC	34.5	0.154	-0.536	38.6	0.03	1.6
COc1ccc(NC(=O)c2cccc(Cn3cc(Br)cn3)c2)cn1	33.3	-0.736	-0.0247	-1.2	-0.22	-2.5
SMILES	INS promoter inh	ROMK primary	KCC2 mod	WT yeast gro inh	Ins promoter up	L major viab
O=C(c1ccc(=O)[nH]n1)N1CCN(S(=O)(=O)c2ccc3ccccc3c2)CC1	x	-0.309	-0.847	-14.3	0.28	-9.0
Clc1ccc(-c2nc3cnccn3c2Nc2ccc3c(c2)OCO3)cc1	x	x	-0.706	21.5	-0.79	30.3
O=C1CC2C(=O)NCCN2C(=NC(=O)c2ccc(Cl)cc2)N1 (centres undefined)	16.7	1.86	0.869	-13.7	-0.22	7.4
O=C1CN(C(=O)CN2CCCC2)C(c2ccccc2)c2cc(Br)ccc2N1 (centres undefined)	-43.2	x	1.72	0.2	x	63.5*
CC(C)[C@H](NC(=O)c1ccc(Cl)c([N+](=O)[O-])c1)C(=O)NCc1ccc(Cl)cc1Cl	-45.1	1.19	0.929	15.8	-1.55	52.5*
COC(=O)C1=C(CSc2nc3c(cc2C#N)CN(C)CC3)OC(N)=C(C#N)C1c1ccc(F)cc1 (centres undefined)	20.0	-1.25	0.00367	-13.7	x	-1.4
Cn1c(CSCc2ccc(Cl)cc2)nnc1SCC(=O)Nc1nc2ccccc2s1	19.4	-0.882	0.971	9.6	-0.41	-5.5
CCOc1ccc(C(c2nnnn2Cc2ccccc2)N2CCN(C(=O)c3ccco3)CC2)cc1 (centres undefined)	-20.0	x	-1.15	x	x	23.4
CCOc1cc(C(=O)Nc2ccc3c(c2)OCO3)ccc1OC(F)F	x	x	x	19.5	-1.53	4.1
O=C(c1cc2ccccc2o1)N1CCN=C1SCc1cccnc1	-90.9	0.419	x	0.6	0.24	5.5
COc1cnc(-c2ccccn2)nc1NC(C)C	25.0	-0.733	x	4.0	-4.73	100.3*
C/C(CC(=O)Nc1ccc(N(C)C)cc1)=N\NC(=O)C(=O)NCc1ccccc1	x	0.0409	0.52	-13.1	-1.27	-2.6
CC(/C=N/NC(=O)Cc1cccn1C)=C\c1ccccc1	75.0*	0.1	-0.946	10.2	0.07	3.0
CCc1[nH]nc2c1C(C1C=CCCC1)C(C#N)=C(N)O2 (centres undefined)	x	x	-0.564	-0.2	-0.12	97.0*
CC(C)c1ccc(NC(=S)NC2CCN(Cc3ccccc3)CC2)cc1	-3.2	-1.6	-1.18	17.8	-0.19	92.2*
O=C(Nc1cc(Sc2ccccn2)cc([N+](=O)[O-])c1)c1ccc([N+](=O)[O-])cc1	28.6	x	x	0.0	x	-5.9
CCOC(=O)CNC(=O)CCNS(=O)(=O)c1ccc2c(c1)c(=O)n(C)c(=O)n2C	24.1	-0.285	0.00609	-0.3	-1.77	0.5
Fc1ccc(/C=N/n2c(-c3cccs3)n[nH]c2=S)cc1	-13.3	x	x	8.4	0.77	-5.4
Cc1cc(C(=O)N/N=C/c2c[nH]c3ccccc23)cs1	-20.0	-2.21	0.99	-7.1	0.44	14.0
CCC(=O)NC(c1ccco1)c1cc(Cl)c2cccnc2c1O (centres undefined)	x	-0.0391	0.691	-23.6	x	14.8
COc1ccc(C(C(=O)NC2CCCC2)N(Cc2ccccc2)C(=O)c2nsc(Cl)c2Cl)cc1 (centres undefined)	x	x	-0.446	63.1*	0.72	8.0
Cc1ccc(C(=O)OCC(=O)c2c[nH]c3ccccc23)cc1	13.3	-0.348	0.843	4.1	0.73	1.6
C/C(=N/N=C1/NC(=O)CC(C(=O)Nc2ccccc2)S1)c1cccs1 (centres undefined)	-3.5	0.928	-0.96	3.5	0.04	78.1*
